PubChem BioAssay
Results filed as inconclusive are left out. Active and inactive are the calls of the source.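 The calls were made as follows, unless noted: active = inhibition over a set limit, the all-compound mean plus 3 SD, in both replicate runs; inconclusive = over that limit in just one replicate run; inactive = at or under that limit in both runs.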

test: growth suppression of PTEN-deleted HCT116, pilot screen, cell-based, HCT116 clonal line, CellTiter-Glo (AID 824;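 active = viability at or below 27.92% in each of two runs, the all-compound median minus 4 SD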;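 also: 0% = 20 µM Hyamine control and 100% = vehicle cell control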); settings: 60 h, at 10 µM, stronger effect = lower value

| SMILES | viability |
| --- | --- |
| O=S(=O)(Cc1ccccc1)N1CCn2c(nc3ccccc32)C1 | 97.5% (inactive) |
| Cc1noc(C(=O)NCc2ccco2)c1Cl | 101% (inactive) |
| Cc1cc(=O)[nH]c(SCc2cc(Cl)ccc2OC(F)F)n1 | 92.1% (inactive) |
| COc1cccc(C2CC(c3ccccc3OC)n3nc(N)nc3N2)c1 (stereo not drawn) | 95.2% (inactive) |
| O=C1c2ccccc2C(=O)N1CCc1nc2ccccc2c(=O)n1Cc1ccco1 | 88.6% (inactive) |
| CCN(CC(=O)NCc1ccc(F)cc1)C(=O)C1CCN(C(=O)Nc2ccccc2)CC1 | 98.6% (inactive) |
| COCCn1c(SCCN2CCOCC2)nc2c1c(=O)[nH]c(=O)n2C | 101% (inactive) |
| Cc1ccc(C(=O)NCCn2cc(SCC(=O)Nc3cc(C)on3)c3ccccc32)cc1 | 96.9% (inactive) |
| COC(=O)C1CCCN1C(C(=O)NC1CCCCC1)c1ccc(Cl)cc1 (stereo not drawn) | 74.9% (inactive) |
| CC(=O)c1ccc(OCCCC(=O)NCC(c2ccco2)N(C)C)cc1 (stereo not drawn) | 85.3% (inactive) |
| CCOc1ccc(NC2c3ccccc3C(=O)N2c2ccc(Cl)cn2)cc1 (stereo not drawn) | 94.6% (inactive) |
| O=C(c1ccco1)N1CCN=C1SCc1cccc(Cl)c1 | 91.9% (inactive) |
| Cc1nn(C(=O)CN2C(=O)c3ccccc3C2=O)c(C)c1Br | 103% (inactive) |
| CCOC(=O)CNc1c(N2CCN(c3ccccn3)CC2)c(=O)c1=O | 102% (inactive) |
| CCOC(=O)c1[nH]c(=O)[nH]c1CSc1nc(C)cc(C)n1 | 96.9% (inactive) |
| Cc1ccc(NC(=O)CSc2nnc(Cc3cccn3C)n2-c2ccc(F)cc2)c(C)c1 | 81.2% (inactive) |
| COc1ccc(NC(=O)c2ccc3c(c2)n(C)c(=O)n3C)cc1 | 55.7% (inactive) |
| O=C(O)COc1ccc2c(c1)OCCO2 | 107% (inactive) |
| O=C(Nc1cccc(Br)c1)c1cc2ccccc2o1 | 64.3% (inactive) |
| CC1(C)Cc2ccccc2-c2nc(NCCO)n(-c3ccccc3)c(=O)c21 | 83% (inactive) |

| SMILES | viability |
| --- | --- |
| C=C(C)CSc1nc2c(cc1C#N)CCC2 | 99.1% (inactive) |
| CCC1Oc2nc(SC)nnc2-c2ccccc2N1C(=O)c1ccccc1 (stereo not drawn) | 58.1% (inactive) |
| COC(=O)c1ccccc1NC(=O)CS(=O)(=O)Cc1nc(-c2ccc(C)cc2)oc1C | 87.8% (inactive) |
| O=C1CC(c2ccccc2)C(C(=O)Nc2ccccc2F)N1 (stereo not drawn) | 99.3% (inactive) |
| O=C(CCSCCc1ccccn1)Nc1nccs1 | 94.8% (inactive) |
| CCN(CCNS(=O)(=O)c1ccc2c(c1)oc(=O)n2C)c1ccccc1 | 105% (inactive) |
| O=C(CN(Cc1ccccc1)S(=O)(=O)c1ccccc1)NC1CC1 | 96% (inactive) |
| O=C(Nc1cccc(F)c1)c1ccc(S(=O)(=O)N2CCCC2)cc1 | 97% (inactive) |
| N#Cc1cccc(NC(=O)CC2CCCCC2)c1 | 86.8% (inactive) |
| O=S(=O)(NC1c2cccc3cccc(c23)C1N1CCNCC1)c1ccccc1 (stereo not drawn) | 74.8% (inactive) |
| CC(C)N(Cc1nc(-c2ccccc2)no1)C(=O)Cc1ccccc1 | 79.3% (inactive) |
| COc1cc(NC(=O)c2cc(-c3cccc(O)c3)on2)cc(OC)c1OC | 75.3% (inactive) |
| Cc1cccc(NC(=O)CC2SC(=NC3CCCCC3)NC2=O)c1 (stereo not drawn) | 94.9% (inactive) |
| CCSc1nnc(Cn2c(=O)sc3ccccc32)n1-c1ccc(OC)cc1 | 86.5% (inactive) |
| Cn1c(=O)oc2cc(S(=O)(=O)N3CCC(N4CCCCC4)CC3)ccc21 | 93% (inactive) |
| CN(C(=O)c1cnc2n(c1=O)CCS2)C1CCCCC1 | 110% (inactive) |
| COc1cc(OC)c(C2CC(=O)N3CN(C)CSC3=C2C#N)cc1OC (stereo not drawn) | 97.2% (inactive) |
| CCn1nnc(NC(=O)c2ccc(C(C)(C)C)cc2)n1 | 90.9% (inactive) |
| Cc1cc2nsnc2c(S(=O)(=O)NCC(=O)O)c1C | 102% (inactive) |

test: inhibitors of the yeast RAM network, pilot screen, dse1pr::URA3 reporter, 5-FOA selection (AID 869);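 also: 0% = DMSO wells with no growth and 100% = 10 µM 1-NA-PP1 with full growth; RAM network block rescues cells from 5-FOA so hits raise OD615 growth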; settings: S. cerevisiae dse1pr::URA3 5-FOA growth, OD615, 2 d; at 10 µM; stronger effect = higher value; strain carries analog-sensitive mutant Cbk1 kinase

| SMILES | inhibition |
| --- | --- |
| O=S(=O)(Cc1ccccc1)N1CCn2c(nc3ccccc32)C1 | 1.5% (inactive) |
| Cc1noc(C(=O)NCc2ccco2)c1Cl | 1.78% (inactive) |
| Cc1cc(=O)[nH]c(SCc2cc(Cl)ccc2OC(F)F)n1 | 1.62% (inactive) |
| COc1cccc(C2CC(c3ccccc3OC)n3nc(N)nc3N2)c1 (stereo not drawn) | 1.06% (inactive) |
| O=C1c2ccccc2C(=O)N1CCc1nc2ccccc2c(=O)n1Cc1ccco1 | 1.29% (inactive) |
| CCN(CC(=O)NCc1ccc(F)cc1)C(=O)C1CCN(C(=O)Nc2ccccc2)CC1 | 1.25% (inactive) |
| COCCn1c(SCCN2CCOCC2)nc2c1c(=O)[nH]c(=O)n2C | 1.45% (inactive) |
| Cc1ccc(C(=O)NCCn2cc(SCC(=O)Nc3cc(C)on3)c3ccccc32)cc1 | 0.015% (inactive) |
| COC(=O)C1CCCN1C(C(=O)NC1CCCCC1)c1ccc(Cl)cc1 (stereo not drawn) | 0.02% (inactive) |
| CC(=O)c1ccc(OCCCC(=O)NCC(c2ccco2)N(C)C)cc1 (stereo not drawn) | 0.755% (inactive) |
| CCOc1ccc(NC2c3ccccc3C(=O)N2c2ccc(Cl)cn2)cc1 (stereo not drawn) | 3.93% (inactive) |
| O=C(c1ccco1)N1CCN=C1SCc1cccc(Cl)c1 | 0.89% (inactive) |
| Cc1nn(C(=O)CN2C(=O)c3ccccc3C2=O)c(C)c1Br | 0.84% (inactive) |
| CCOC(=O)CNc1c(N2CCN(c3ccccn3)CC2)c(=O)c1=O | 1.91% (inactive) |
| CCOC(=O)c1[nH]c(=O)[nH]c1CSc1nc(C)cc(C)n1 | 0.985% (inactive) |
| Cc1ccc(NC(=O)CSc2nnc(Cc3cccn3C)n2-c2ccc(F)cc2)c(C)c1 | 2.25% (inactive) |
| COc1ccc(NC(=O)c2ccc3c(c2)n(C)c(=O)n3C)cc1 | 1.06% (inactive) |
| O=C(O)COc1ccc2c(c1)OCCO2 | 1.04% (inactive) |
| O=C(Nc1cccc(Br)c1)c1cc2ccccc2o1 | 0.03% (inactive) |
| CC1(C)Cc2ccccc2-c2nc(NCCO)n(-c3ccccc3)c(=O)c21 | -0.14% (inactive) |

| SMILES | inhibition |
| --- | --- |
| C=C(C)CSc1nc2c(cc1C#N)CCC2 | 2.3% (inactive) |
| CCC1Oc2nc(SC)nnc2-c2ccccc2N1C(=O)c1ccccc1 (stereo not drawn) | 1.03% (inactive) |
| COC(=O)c1ccccc1NC(=O)CS(=O)(=O)Cc1nc(-c2ccc(C)cc2)oc1C | 4.7% (inactive) |
| O=C1CC(c2ccccc2)C(C(=O)Nc2ccccc2F)N1 (stereo not drawn) | 0.81% (inactive) |
| O=C(CCSCCc1ccccn1)Nc1nccs1 | 2.55% (inactive) |
| CCN(CCNS(=O)(=O)c1ccc2c(c1)oc(=O)n2C)c1ccccc1 | 4.3% (inactive) |
| O=C(CN(Cc1ccccc1)S(=O)(=O)c1ccccc1)NC1CC1 | -0.45% (inactive) |
| O=C(Nc1cccc(F)c1)c1ccc(S(=O)(=O)N2CCCC2)cc1 | 1.78% (inactive) |
| N#Cc1cccc(NC(=O)CC2CCCCC2)c1 | 0.645% (inactive) |
| O=S(=O)(NC1c2cccc3cccc(c23)C1N1CCNCC1)c1ccccc1 (stereo not drawn) | 1.62% (inactive) |
| CC(C)N(Cc1nc(-c2ccccc2)no1)C(=O)Cc1ccccc1 | -0.4% (inactive) |
| COc1cc(NC(=O)c2cc(-c3cccc(O)c3)on2)cc(OC)c1OC | 4.79% (inactive) |
| Cc1cccc(NC(=O)CC2SC(=NC3CCCCC3)NC2=O)c1 (stereo not drawn) | 0.415% (inactive) |
| CCSc1nnc(Cn2c(=O)sc3ccccc32)n1-c1ccc(OC)cc1 | -0.94% (inactive) |
| Cn1c(=O)oc2cc(S(=O)(=O)N3CCC(N4CCCCC4)CC3)ccc21 | -0.02% (inactive) |
| CN(C(=O)c1cnc2n(c1=O)CCS2)C1CCCCC1 | 1.5% (inactive) |
| COc1cc(OC)c(C2CC(=O)N3CN(C)CSC3=C2C#N)cc1OC (stereo not drawn) | 1.06% (inactive) |
| CCn1nnc(NC(=O)c2ccc(C(C)(C)C)cc2)n1 | 1.79% (inactive) |
| Cc1cc2nsnc2c(S(=O)(=O)NCC(=O)O)c1C | 2.25% (inactive) |
